Columns and labels:
Type in all cases: functional
[1] = target: Solute carrier family 2, facilitated glucose transporter member 1 (Homo sapiens) (UniProt P11166); test: ST_JUDE_LEISH: Cytotoxicity at 2uM final concentration against transgenic Leishmania Mexicana promastigotes LmGLUT1 that are glucose transport deficient and complemented with the human glucose transporter GLUT1. Activity is measured by DNA content using SYBR green in vitro
[2] = target: Hexose transporter 1 (Plasmodium falciparum) (UniProt O97467); test: ST_JUDE_LEISH: Cytotoxicity at 2uM final concentration against transgenic Leishmania Mexicana promastigotes LmPfHT that are glucose transport deficient and complemented with the Plasmodium falciparum hexose transporter. Activity is measured by DNA content using SYBR green in vitro
[3] = target: Glucose transporter (Leishmania mexicana) (UniProt O61059); test: ST_JUDE_LEISH: Cytotoxicity at 2uM final concentration against transgenic Leishmania Mexicana promastigotes LmGT2 that are glucose transport deficient and complemented with the L. Mexicana glucose transporter 2. Activity is measured by DNA content using SYBR green in vitro

Chain of Solute carrier family 2, facilitated glucose transporter member 1 (Homo sapiens) (P11166 whole entry): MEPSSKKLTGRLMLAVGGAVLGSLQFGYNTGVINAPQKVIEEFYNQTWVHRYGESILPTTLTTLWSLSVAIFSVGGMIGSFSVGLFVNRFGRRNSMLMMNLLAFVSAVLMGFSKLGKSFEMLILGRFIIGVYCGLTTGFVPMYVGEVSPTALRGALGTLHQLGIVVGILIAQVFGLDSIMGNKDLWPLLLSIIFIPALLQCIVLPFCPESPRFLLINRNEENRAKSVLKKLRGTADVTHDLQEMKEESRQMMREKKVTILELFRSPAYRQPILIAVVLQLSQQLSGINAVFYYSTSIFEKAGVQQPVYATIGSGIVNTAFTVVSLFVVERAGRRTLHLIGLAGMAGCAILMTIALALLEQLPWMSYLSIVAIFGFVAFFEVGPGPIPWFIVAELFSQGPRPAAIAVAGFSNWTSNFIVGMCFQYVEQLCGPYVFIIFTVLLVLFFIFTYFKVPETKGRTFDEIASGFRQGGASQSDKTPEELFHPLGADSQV

COc1cccc(CCc2ccc(O)c3c2C[C@H]2C[C@H]4[C@H](N(C)C)C(O)=C(C(N)=O)C(=O)[C@@]4(O)C(O)=C2C3=O)c1
inhibition [1]: 4.53% | inhibition [2]: 4.13% | inhibition [3]: 1.64%

CCCN(CCCN(CCCN(CCC)C(C)C)c1cc(C)nc(Nc2ccc(Cl)cc2)n1)C(C)C
inhibition [1]: 9.21% | inhibition [2]: 7.26% | inhibition [3]: 6.27%

CCOc1ccc(Nc2nc(N)c3ccccc3n2)cc1
inhibition [1]: 12.3% | inhibition [2]: 10.3% | inhibition [3]: 6.25%

COc1ccccc1-n1c(SCC(=O)Nc2ccccc2F)nc2cccnc21
inhibition [1]: 2.95% | inhibition [2]: 1.38% | inhibition [3]: 2.25%

Cn1nc(-c2ccc(NC(=O)Nc3cc(C(F)(F)F)ccc3F)cc2)c2cnc(NCCCCN3CCCC3)nc21
inhibition [1]: 3.73% | inhibition [2]: 4.39% | inhibition [3]: 4.25%

Cc1noc(C)c1C(=O)N1CCCC(c2[nH]c3c(C)cccc3c2-c2ccncc2)C1 (configuration not stated)
inhibition [1]: 2.42% | inhibition [2]: 3% | inhibition [3]: 2%

NC1CCN(Cc2cccc(-c3ccc(-c4nc5ccccc5[nH]4)cc3)c2)C1 (configuration not stated)
inhibition [1]: -1.1% | inhibition [2]: 2.18% | inhibition [3]: 1.99%

CCC(C)NCCC(c1ccccc1)c1ccccc1O (configuration not stated)
inhibition [1]: 5.11% | inhibition [2]: 4.69% | inhibition [3]: 4.41%

CCN(CC)CCCN(CCCN(CC)CC)c1cc(C)nc(Nc2ccc(Br)cc2)n1
inhibition [1]: 0.34% | inhibition [2]: 0.99% | inhibition [3]: -0.4%

Cn1cncc1-c1cc2c(Nc3ccc(OCc4ccccc4)cc3)ncnc2cn1
inhibition [1]: 4.63% | inhibition [2]: 5.99% | inhibition [3]: 1.66%

CC(=O)Nc1cc(C(=O)Nc2cccc(-c3cccc(-c4nc5cccc(C)c5[nH]4)c3)c2)ccc1C
inhibition [1]: 2.89% | inhibition [2]: 2.86% | inhibition [3]: 1.31%

COc1ccc(-n2ncc(C(=O)N3CCC4(C3)C(=O)N(c3ccccc3)c3ccccc34)c2C)cc1 (configuration not stated)
inhibition [1]: 1.9% | inhibition [2]: 2.74% | inhibition [3]: 0.94%

C=CCC(C)n1ncc2c3c(N)nc(N)nc3ccc21 (configuration not stated)
inhibition [1]: 2.58% | inhibition [2]: -0.39% | inhibition [3]: -0.24%

O=C(/C=C/c1ccc(C(F)(F)F)cc1)N1CCC(CCN2CCC(c3c[nH]c4ccccc34)CC2)CC1
inhibition [1]: 16.8% | inhibition [2]: 9.28% | inhibition [3]: 3.39%

From ChEMBL document CHEMBL3433997, “St. Jude Leishmania screening dataset” (2016)
